# Shown are actives, neighbours in structure and some others; about 10% of the full set was active somewhere.
# Mm-Cpn inhibitor: M. maripaludis TRiC chaperonin inhibition | actives 0.031% (n = 330,000) | Potency, µM (doses to about 76.9 µM), for inactives: top-dose activity, negative = inhibition, actives largely listed as inhibitors | purified Mm-Cpn ATPase, ADP Transcreener TR-FRET; also: potency is read from the fitted curve at half-maximal effect; nearly all actives have a fitted effect of over 80% in size
#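 Purified archaeal Mm-CPN (25nM final) preincubated 10 min at 37degC with compound, then 10uM ATP for 30 min at 37degC; ADP measured by HTRF Transcreener TR-FRET; buffer 30 mM TRIS pH 7.4, 100mM KCl, 5mM MgCl2, 1mM DTT.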
# PLK1 PBD block: inhibitors of human PLK1 polo-box domain binding; Potency, µM, for inactives: max response, negative = inhibition, usual class: inhibitors; P53350; Plk1 PBD binding of FITC phosphopeptide, fluorescence polarization; AID 720504; actives 2.8% (n = 360,000); also: potency is read from the fitted curve at half-maximal effect; series mostly up to about 57 µM; nearly all actives have a fitted effect of over 65% in size
# VDR inh: inhibitors of human vitamin D receptor; VDR-SRC2-3 peptide fluorescence polarization, 2 h; Potency, µM, for the others: max response, negative = inhibition, most hits filed as inhibitors; actives 0.93% (n = 400,000); also: potency is read from the fitted curve at half-maximal effect
# Target sequence (P11473 whole entry, looked up): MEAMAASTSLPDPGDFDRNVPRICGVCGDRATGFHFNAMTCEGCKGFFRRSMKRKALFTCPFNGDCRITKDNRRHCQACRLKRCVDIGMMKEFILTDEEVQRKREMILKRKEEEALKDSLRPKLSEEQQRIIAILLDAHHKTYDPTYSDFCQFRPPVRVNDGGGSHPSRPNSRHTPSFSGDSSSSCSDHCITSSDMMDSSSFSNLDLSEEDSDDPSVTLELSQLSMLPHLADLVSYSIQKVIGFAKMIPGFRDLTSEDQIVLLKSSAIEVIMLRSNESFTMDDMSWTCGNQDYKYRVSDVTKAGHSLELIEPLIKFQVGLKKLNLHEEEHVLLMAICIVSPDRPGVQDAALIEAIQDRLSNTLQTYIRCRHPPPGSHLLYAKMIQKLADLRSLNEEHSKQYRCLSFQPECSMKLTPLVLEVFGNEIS
#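 Measured by FP: displacement of SRC2-3 coactivator peptide from VDR by library compounds, following a two-hour ambient incubation.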
# CCT chaperon mod: cytosolic chaperonin activity modulation; actives 0.3% (n = 360,000); AID 651819; activity change, % (test concentration not listed), hits read low; purified chaperonin ATPase assay, HTRF ADP detection, 30 min; in the data active = activity change below about -30%
#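 We incubate TRiC, 40 or 20 nM final, with library compounds at 76 uM and 10 uM ATP for 30 min at 37 °C. ADP formed is detected with Transcreener HTRF reagents after 30 min at room temperature.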
# Sfp PPTase inh: inhibitors of Bacillus subtilis Sfp phosphopantetheinyl transferase | Q9F4F7 | Biochemical Sfp PPTase activity, qHTS | Potency, µM, for the others: largest response in the series, negative = inhibition, hits mostly inhibitors | actives 3.5% (n = 310,000) | AID 1490;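 also: the enzyme is Sfp with the accession as filed and its product quenches rhodamine fluorescence; potency is read from the fitted curve at half-maximal effect; 0% = enzyme reaction without inhibitor and -100% = no enzyme wells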
#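 Sfp 15 nM + cpd, 15 min RT; start w/ rhodamine-CoA 5 uM, BHQ-2-YbbR 12.5 uM (final); 50 mM Hepes pH 7.6, 10 mM MgCl2, 0.01% NP-40, 0.01% BSA; read 525/598 nm at 0 and 30 min.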
# G9a block: inhibitors of human histone lysine methyltransferase G9a; actives 8.8% (n = 350,000); AID 504332; Potency, µM (top dose mostly 102 µM), for the others: at the top dose activity, negative = inhibition, most hits filed as inhibitors; G9a H3K9 monomethylation, AlphaScreen, 2 h; Q96KQ7; also: potency is read from the fitted curve at half-maximal effect; nearly all actives have a fitted effect of over 75% in size
# Target sequence (Q96KQ7 913-1193 limits assumed): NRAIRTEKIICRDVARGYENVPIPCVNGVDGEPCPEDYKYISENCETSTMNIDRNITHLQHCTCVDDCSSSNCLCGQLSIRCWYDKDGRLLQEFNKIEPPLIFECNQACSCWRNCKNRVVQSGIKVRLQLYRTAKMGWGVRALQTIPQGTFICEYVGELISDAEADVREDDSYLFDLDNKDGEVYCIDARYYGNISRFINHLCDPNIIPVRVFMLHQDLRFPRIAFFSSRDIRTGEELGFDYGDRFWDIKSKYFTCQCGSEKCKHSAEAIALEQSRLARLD
#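 Chemiluminescent proximity detection of H3K9 monomethylation, read after 10 min bead incubation in the dark. Reaction: 20 nM G9a, 500 nM biotin-H3K9 peptide, 20 uM SAM cofactor, 2 h, room temperature, following 15 min enzyme-compound preincubation.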
# * marks the source's active call; other numbers are inactive results; ? = inconclusive; nt = not tested or not shown; ! = a repeat was not active; [ ] = another dose, or the depositor's remark. Unless noted, calls follow the shape of the dose curve; as a rule, active = well fitted curve in the direction sought with a large enough effect; inconclusive = small, poorly fitted or top-dose-only effect, or another doubt; inactive = no such curve, though single readings can be large; an effect the other way counts as inactive or inconclusive. Unless noted, % is scaled to controls: 0 for no effect and ±100 for the full control effect.
SMILES,Mm-Cpn inhibitor,PLK1 PBD block,VDR inh,CCT chaperon mod,Sfp PPTase inh,G9a block
Cc1ccc(CNC(=O)CSc2nc3ccsc3c(=O)n2-c2ccc(C(=O)O)cc2)cc1,nt,nt,10.7%,nt,nt,5.3%[59 µM]
CCNC(=S)N1CCN(Cc2ccc3c(c2)OCO3)CC1,-9.0%,0.9%,9.9%,1.1,11.1%,-1.2%
O=C(CCC(=O)c1ccccc1)Nc1ccc(F)c(Cl)c1,nt,nt,7.5%,nt,nt,-2.0%[59 µM]
CCOC(=O)c1ccc(NC(=O)C(CC)Sc2nc3ncccc3[nH]2)cc1 (configuration not stated),nt,nt,6.9%,nt,nt,?
Cc1cccc(-n2cc(-c3ccccc3)[nH]c2=S)c1,-2.7%,-13.4%,11.0%,1.3,-18.9%,25.1µM*
CCCCN1CC(=O)N2[C@H](c3ccc(Cl)cc3)[C@@H]3C(=O)N(CC)C(=O)[C@@H]3[C@]2(Cc2ccccc2)C1=O,-1.1%,?,3.2%,1.5,9.0%,11.1%
CCCCNc1nnc(SCC(=O)c2c[nH]c3ccccc23)s1,-4.5%,-2.7%,-33.5%,0.2,3.3%,28.2µM*
Cc1cc(S(=O)(=O)Nc2cc3c(cc2N2CCOCC2)n(C)c(=O)c(=O)n3C)ccc1F,nt,nt,15.8%,nt,nt,-42.3%[59 µM]
CCCN(c1ccccc1F)S(=O)(=O)c1cc(-c2cc(C)no2)ccc1C,nt,nt,1.4%,nt,nt,18.4%[59 µM]
CCCc1cc(=O)[nH]c(SCC(=O)N(C)Cc2ccccc2)n1,-4.6%,-14.5%,-15.6%,-6.4,2.3%,8.5%[59 µM]
O=S(=O)(c1cccc(F)c1)N1CCC(c2nc3ccccc3s2)CC1,nt,nt,-0.8%,nt,nt,-25.2%[59 µM]
COc1cc(C(=O)NCc2ccc3c(c2)OCO3)c([N+](=O)[O-])cc1OC,0.5%,1.7%,-20.5%,-1.7,6.8%,-1.4%
COc1ccc(/C=N/NC2=NCCCCC2)c(OC)c1,0.4%,-17.1%,-8.4%,-1.5,7.4%,11.2µM*
CS(=O)(=O)c1ncc(Cl)c(C(=O)Nc2ccc(N3CCOCC3)cc2)n1,1.5%,?,-69.8%,-2.9,-41.7%,?
CN(CC(=O)NCc1ccc(F)cc1)S(=O)(=O)c1ccc2[nH]c3c(c2c1)CCCC3,nt,nt,13.0%,nt,nt,15.8µM*
CCN1C(=O)[C@H]2[C@@H](c3ccc(Cl)cc3)N3C(=O)CN(CC4CC4)C(=O)[C@@]3(Cc3ccccc3)[C@H]2C1=O,0.6%,-5.0%,-9.8%,-1.7,7.0%,70.8µM*
CCCCNC(=O)c1ccc2nc(-c3ccco3)c(-c3ccco3)nc2c1,0.8%,21.2µM*,79.4µM*,-0.5,31.6µM*,7.94µM*
COc1ccc(-c2cc(C(F)(F)F)nc(SCC(=O)NCc3ccco3)n2)cc1OC,-13.4%,-15.3%,-1.0%,-1.0,-8.4%,?
CCOC(=O)/C=C/C(=O)Nc1ccc(S(=O)(=O)N(C)c2ccccc2)cc1,0.7%,-15.2%,-15.9%,-0.5,14.4%,44.7µM*
CCCCN(C)CCOc1ccccc1OCC,-1.5%,-2.2%,-3.4%,-1.3,6.0%,3.55µM*
Cn1c(=O)c(CCc2ccccc2)nc2cnc(OCc3ccccc3)nc21,nt,nt,-4.2%,nt,-8.6%,7.5%[0.501 µM]
Cc1ccccc1NC(=S)C1=C(O)c2sccc2N(C)S1(=O)=O,-1.4%,?,?,-2.7,56.2µM*,22.4µM*
Cc1cccc(C)c1NC(=O)N1CCC(n2cnc3ccccc32)CC1,-2.7%,-7.7%,-0.5%,-0.6,-2.1%,-8.6%[12.7 µM]
COc1cc(/C=C\c2ccc(OC)cc2OC)cc(OC)c1,nt,nt,5.3%,nt,50.1µM*,nt
COCCNC(=S)Nc1cccc2cnccc12,-2.6%,3.5%,2.2%,0.8,-15.7%,50.1µM*
SMILES,Mm-Cpn inhibitor,PLK1 PBD block,VDR inh,CCT chaperon mod,Sfp PPTase inh,G9a block
O=C(NCc1cccnc1)/C(=C/c1ccc(-c2ccc(Cl)cc2)o1)S(=O)(=O)c1ccccc1,-3.0%,?,22.4µM*,0.2,-12.0%,-0.4%[59 µM]
Cn1c(=O)oc2cc(S(=O)(=O)NCCC(=O)Nc3ccc(F)cc3F)ccc21,nt,nt,-20.1%,nt,nt,1.1%[59 µM]
CC/C(=N/Nc1ccc(Cl)cc1)c1cnnc(SC)n1,-1.7%,-1.9%,-17.9%,-3.0,9.7%,5.62µM*
CCN(CC)c1ccc(/C=C2\C(=O)c3ccc(C(=O)O)cc3C2=O)cc1,-11.9%,5.9%,-20.2%,0.1,-19.6%,11.2µM*
CCCCC[n+]1ccn(-c2nc3ccccc3nc2[N-]S(=O)(=O)c2ccc(C)cc2)c1,-9.5%,-14.9%,-3.6%,-1.7,56.2µM*,4.6%
CN(C)CCN(Cc1ccccc1)S(=O)(=O)c1ccc2[nH]c(=O)ccc2c1,nt,nt,11.1%,nt,nt,1.3%[59 µM]
CCN(CC)CCN1C(=O)c2oc3ccccc3c(=O)c2C1c1ccccc1 (configuration not stated),-0.5%,-6.0%,5.6%,-5.6,11.5%,-1.8%[0.501 µM]
Cc1ccc(OCC(=O)Sc2ccc(C)cc2)cc1,0.1%,5.97µM*,44.7µM*,-5.4,0.5%,221.6%
NCCCCCCCCCCNS(=O)(=O)c1cccc2c(Cl)cccc12,nt,nt,24.4%,nt,50.1µM*,nt
O=C(NCc1ccccc1Cl)c1ccc(CSCc2cccc(F)c2)o1,nt,nt,-4.2%,nt,nt,13.3%[59 µM]
CC(NC(=O)CCn1c(=O)c2cccn2c2ccc(F)cc21)c1ccccc1 (configuration not stated),nt,nt,2.1%,nt,nt,0.2%[59 µM]
O=C(Nc1nc2ccccc2c(=O)s1)c1ccco1,-1.8%,?,3.2%,0.4,?,70.8µM*
CC(=O)c1c(C)[nH]c(C(=O)/C(C#N)=C/c2cccc(C)c2)c1C,?,5.97µM*,-24.2%,-1.2,-10.8%,?
